PubChem BioAssay (NCI)
This is part of a sample that, as a whole, favours compounds with a hit. Of some 79,000 tested, about 15% had one in any assay. The source made the active and inactive calls. Cut-off read from the data, not from the text of the source: active = growth inhibition above about 70%; inactive = the rest.

Test: NCI Yeast Anticancer Drug Screen. Data for the rad18 strain (AID 177)
Conditions: S. cerevisiae rad18 mutant growth inhibition, active compounds read high
Description: Growth inhibition of yeast strains with defined genetic alterations is measured as a screen for potential anti-cancer activity. Selected strains with alterations in DNA damage repair or cell cycle control were exposed to compounds and growth inhibition was measured relative to vehicle treated controls. The strain used in this assay is rad18

Measured: growth inhibition

O=C1OC(CCl)CN1/N=C/c1ccc([N+](=O)[O-])o1 (stereo not given)
active: at 3.7 µM 72% | at 11.0 µM 91% | at 33.0 µM 95% | at 100.0 µM 96%
inactive: at 1.2 µM 45%

CC(=O)OCc1ccc(O)c(C=O)c1
active: at 33.0 µM 83% | at 100.0 µM 89%
inactive: at 1.2 µM -13% | at 3.7 µM 9% | at 11.0 µM 54%

CN(C)c1ccc(Sc2ccc3nc(N)nc(N)c3c2)cc1
inactive: at 1.2 µM 3% | at 3.7 µM -17% | at 11.0 µM -12% | at 33.0 µM -17% | at 100.0 µM 11%

Cc1c(C2=C(Br)C(=O)N(C)C2=O)c(=O)n(C)c(=O)n1C
inactive: at 1.2 µM 17% | at 3.7 µM 46%
active: at 11.0 µM 75% | at 33.0 µM 88% | at 100.0 µM 96%

O=C1C=CC(=Nc2ccc3c(c2)Cc2cc(NC(=O)C(F)(F)F)ccc2-3)O1
active: at 100.0 µM 96%
inactive: at 1.2 µM 4% | at 3.7 µM 13% | at 11.0 µM 32% | at 33.0 µM 57%

O=C(NCCCNCCCNC(=O)c1cc(-c2ccccc2)nc2ccccc12)c1cc(-c2ccccc2)nc2ccccc12
inactive: at 1.2 µM -4% | at 3.7 µM -3% | at 11.0 µM -4% | at 33.0 µM 13% | at 100.0 µM 34%

OC1CSCCCSCCSCCCSC1
inactive: at 1.2 µM -30% | at 3.7 µM -41% | at 11.0 µM -49% | at 33.0 µM -49% | at 100.0 µM -75%

S=C(N/N=C(/c1ccccc1)c1ccccn1)N1CCCCCC1
inactive: at 1.2 µM 8% | at 3.7 µM 20% | at 11.0 µM 20% | at 33.0 µM 6% | at 100.0 µM 19%
